Residue numbers refer to the chain shown, from its start.
Assays:
Experiment in all cases: PBM; 200 nM protein, PBS
Settings in all cases: dsDNA, one strand shown
VENTX [1] = biological target: T1, VENTX (Homo sapiens, UniProt O95231 78-163, R121Q)
T1 sequence: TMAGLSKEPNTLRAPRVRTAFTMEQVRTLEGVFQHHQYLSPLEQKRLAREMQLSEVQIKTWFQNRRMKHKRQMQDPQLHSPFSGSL

HOXA4 [2] = biological target: HOXA4 (Homo sapiens, UniProt Q00056 201-287, W262R)
HOXA7 [3] = biological target: HOXA7 (Homo sapiens, UniProt P31268 116-202)
Sequence of HOXA7 (Homo sapiens, UniProt P31268 116-202) (P31268 116-202): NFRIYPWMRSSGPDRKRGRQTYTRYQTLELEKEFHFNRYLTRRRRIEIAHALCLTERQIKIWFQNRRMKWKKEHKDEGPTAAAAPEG

ALX4 = ALX4 (Homo sapiens, UniProt Q9H161 200-286)
Sequence of ALX4 (Q9H161 200-286): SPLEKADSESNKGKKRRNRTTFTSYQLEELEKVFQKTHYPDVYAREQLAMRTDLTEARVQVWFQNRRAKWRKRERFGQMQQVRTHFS

PRRX1 [4] = biological target: PRRX1 (Homo sapiens, UniProt P54821 80-166, F113S)
Sequence of PRRX1 (Homo sapiens, UniProt P54821 80-166, F113S) (P54821 80-166 F113S): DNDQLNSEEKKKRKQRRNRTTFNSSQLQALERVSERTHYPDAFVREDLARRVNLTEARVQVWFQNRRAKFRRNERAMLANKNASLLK

VENTX [5] = biological target: T2, VENTX (Homo sapiens, UniProt O95231 78-163, Y115F)
T2 sequence: T1 sequence with Y38F, Q44R

HOXB6 = HOXB6 (Homo sapiens, UniProt P17509 132-218, K202E)
Sequence of HOXB6 (P17509 132-218 K202E): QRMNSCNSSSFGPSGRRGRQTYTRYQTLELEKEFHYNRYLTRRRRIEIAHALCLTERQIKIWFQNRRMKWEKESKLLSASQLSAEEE

HOXA2 [6] = biological target: HOXA2 (Homo sapiens, UniProt O43364 129-215, R185T)
Sequence of HOXA2 (Homo sapiens, UniProt O43364 129-215, R185T) (O43364 129-215 R185T): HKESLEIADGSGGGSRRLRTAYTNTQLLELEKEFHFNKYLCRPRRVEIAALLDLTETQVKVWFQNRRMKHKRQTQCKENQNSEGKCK

HOXA4 [7] = biological target: HOXA4 (Homo sapiens, UniProt Q00056 201-287, R217L)
Sequence of HOXA4 (Homo sapiens, UniProt Q00056 201-287, R217L) (Q00056 201-287 R217L): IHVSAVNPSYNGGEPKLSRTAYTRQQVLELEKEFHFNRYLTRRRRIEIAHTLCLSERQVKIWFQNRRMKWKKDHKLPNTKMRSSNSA

HOXB4 = HOXB4 (Homo sapiens, UniProt P17483 148-234, V174I)
Sequence of HOXB4 (P17483 148-234 V174I): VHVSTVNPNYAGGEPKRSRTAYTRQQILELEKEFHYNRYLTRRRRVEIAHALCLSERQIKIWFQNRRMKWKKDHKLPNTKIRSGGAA

PAX4 = biological target: T3, PAX4 (Homo sapiens, UniProt O43316 9-242, R200Q)
T3 sequence: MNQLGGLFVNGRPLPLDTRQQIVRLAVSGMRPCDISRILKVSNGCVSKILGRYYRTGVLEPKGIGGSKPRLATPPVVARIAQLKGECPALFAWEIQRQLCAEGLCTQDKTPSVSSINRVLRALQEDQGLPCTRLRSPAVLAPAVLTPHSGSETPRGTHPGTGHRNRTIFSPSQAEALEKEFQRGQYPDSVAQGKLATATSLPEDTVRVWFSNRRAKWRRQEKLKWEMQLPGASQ

HOXA2 [8] = biological target: HOXA2 (Homo sapiens, UniProt O43364 129-215, R185K)
Sequence of HOXA2 (Homo sapiens, UniProt O43364 129-215, R185K) (O43364 129-215 R185K): as the sequence (O43364 129-215 R185T) above, with T57K counted along it

HOXA4 [9] = biological target: HOXA4 (Homo sapiens, UniProt Q00056 201-287)
Sequence of HOXA4 (Homo sapiens, UniProt Q00056 201-287) (Q00056 201-287): as the sequence (Q00056 201-287 R217L) above, with L17R counted along it

MSX2 [10] = biological target: MSX2 (Homo sapiens, UniProt P35548 130-214)
Sequence of MSX2 (Homo sapiens, UniProt P35548 130-214) (P35548 130-214): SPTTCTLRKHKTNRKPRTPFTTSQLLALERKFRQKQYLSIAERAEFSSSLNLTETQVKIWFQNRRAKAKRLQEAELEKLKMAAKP

MSX2 [11] = biological target: MSX2 (Homo sapiens, UniProt P35548 130-214, F161Y)
Sequence of MSX2 (Homo sapiens, UniProt P35548 130-214, F161Y) (P35548 130-214 F161Y): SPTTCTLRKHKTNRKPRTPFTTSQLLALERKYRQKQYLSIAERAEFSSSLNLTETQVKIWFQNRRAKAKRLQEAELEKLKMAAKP

VAX1 [12] = biological target: VAX1 (Homo sapiens, UniProt Q5SQQ9 86-172, T142I)
Sequence of VAX1 (Homo sapiens, UniProt Q5SQQ9 86-172, T142I) (Q5SQQ9 86-172 T142I): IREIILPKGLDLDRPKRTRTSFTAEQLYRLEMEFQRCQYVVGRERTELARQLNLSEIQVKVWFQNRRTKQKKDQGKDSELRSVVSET

HOXA7 [13] = biological target: HOXA7 (Homo sapiens, UniProt P31268 116-202, W177C)
Sequence of HOXA7 (Homo sapiens, UniProt P31268 116-202, W177C) (P31268 116-202 W177C): as the sequence (P31268 116-202) above, with W62C counted along it

HOXA4 [14] = biological target: HOXA4 (Homo sapiens, UniProt Q00056 201-287, W262F)
Sequence of HOXA4 (Homo sapiens, UniProt Q00056 201-287, W262F) (Q00056 201-287 W262F): as the sequence (Q00056 201-287 R217L) above, with L17R, W62F counted along it

PRRX1 [15] = biological target: PRRX1 (Homo sapiens, UniProt P54821 80-166)
Sequence of PRRX1 (Homo sapiens, UniProt P54821 80-166) (P54821 80-166): as the sequence (P54821 80-166 F113S) above, with S34F counted along it

VAX1 [16] = biological target: VAX1 (Homo sapiens, UniProt Q5SQQ9 86-172, K157R)
Sequence of VAX1 (Homo sapiens, UniProt Q5SQQ9 86-172, K157R) (Q5SQQ9 86-172 K157R): as the sequence (Q5SQQ9 86-172 T142I) above, with I57T, K72R counted along it

Sequence of HOXA4 (Homo sapiens, UniProt Q00056 201-287, W262R) (Q00056 201-287 W262R): as the sequence (Q00056 201-287 R217L) above, with L17R, W62R counted along it

Sequence | binding signal (VENTX [1]) | binding signal (HOXA4 [2]) | binding signal (HOXA7 [3]) | binding signal (ALX4) | binding signal (PRRX1 [4]) | binding signal (VENTX [5]) | binding signal (HOXB6) | binding signal (HOXA2 [6]) | binding signal (HOXA4 [7]) | binding signal (HOXB4) | binding signal (PAX4) | binding signal (HOXA2 [8]) | binding signal (HOXA4 [9]) | binding signal (MSX2 [10]) | binding signal (MSX2 [11]) | binding signal (VAX1 [12]) | binding signal (HOXA7 [13]) | binding signal (HOXA4 [14]) | binding signal (PRRX1 [15]) | binding signal (VAX1 [16])
TAATTACA | 12.2 upbm affinity estimate (log intensity, higher = more binding, comparable within an allelic series) | 10.8 upbm affinity estimate (log intensity, higher = more binding, comparable within an allelic series) | 12.1 upbm affinity estimate (log intensity, higher = more binding, comparable within an allelic series) | 14.2 upbm affinity estimate (log intensity, higher = more binding, comparable within an allelic series) | 11.6 upbm affinity estimate (log intensity, higher = more binding, comparable within an allelic series) | 12.2 upbm affinity estimate (log intensity, higher = more binding, comparable within an allelic series) | 10.2 upbm affinity estimate (log intensity, higher = more binding, comparable within an allelic series) | 13.9 upbm affinity estimate (log intensity, higher = more binding, comparable within an allelic series) | 12.9 upbm affinity estimate (log intensity, higher = more binding, comparable within an allelic series) | 14.4 upbm affinity estimate (log intensity, higher = more binding, comparable within an allelic series) | 12.3 upbm affinity estimate (log intensity, higher = more binding, comparable within an allelic series) | 14 upbm affinity estimate (log intensity, higher = more binding, comparable within an allelic series) | 14.2 upbm affinity estimate (log intensity, higher = more binding, comparable within an allelic series) | 14.1 upbm affinity estimate (log intensity, higher = more binding, comparable within an allelic series) | 13.7 upbm affinity estimate (log intensity, higher = more binding, comparable within an allelic series) | 13.6 upbm affinity estimate (log intensity, higher = more binding, comparable within an allelic series) | 8.98 upbm affinity estimate (log intensity, higher = more binding, comparable within an allelic series) | 12.3 upbm affinity estimate (log intensity, higher = more binding, comparable within an allelic series) | 13.5 upbm affinity estimate (log intensity, higher = more binding, comparable within an allelic series) | 13.6 upbm affinity estimate (log intensity, higher = more binding, comparable within an allelic series)
AATTAATT | 12.1 upbm affinity estimate (log intensity, higher = more binding, comparable within an allelic series) | 10.8 upbm affinity estimate (log intensity, higher = more binding, comparable within an allelic series) | 11.9 upbm affinity estimate (log intensity, higher = more binding, comparable within an allelic series) | 14.7 upbm affinity estimate (log intensity, higher = more binding, comparable within an allelic series) | 11.8 upbm affinity estimate (log intensity, higher = more binding, comparable within an allelic series) | 11.8 upbm affinity estimate (log intensity, higher = more binding, comparable within an allelic series) | 10.2 upbm affinity estimate (log intensity, higher = more binding, comparable within an allelic series) | 13.4 upbm affinity estimate (log intensity, higher = more binding, comparable within an allelic series) | 12.8 upbm affinity estimate (log intensity, higher = more binding, comparable within an allelic series) | 14.1 upbm affinity estimate (log intensity, higher = more binding, comparable within an allelic series) | 12.8 upbm affinity estimate (log intensity, higher = more binding, comparable within an allelic series) | 13.5 upbm affinity estimate (log intensity, higher = more binding, comparable within an allelic series) | 14 upbm affinity estimate (log intensity, higher = more binding, comparable within an allelic series) | 14.1 upbm affinity estimate (log intensity, higher = more binding, comparable within an allelic series) | 13.8 upbm affinity estimate (log intensity, higher = more binding, comparable within an allelic series) | 13.2 upbm affinity estimate (log intensity, higher = more binding, comparable within an allelic series) | 8.91 upbm affinity estimate (log intensity, higher = more binding, comparable within an allelic series) | 12.2 upbm affinity estimate (log intensity, higher = more binding, comparable within an allelic series) | 13.6 upbm affinity estimate (log intensity, higher = more binding, comparable within an allelic series) | 13.1 upbm affinity estimate (log intensity, higher = more binding, comparable within an allelic series)
CATAATTA | 12 upbm affinity estimate (log intensity, higher = more binding, comparable within an allelic series) | 10.9 upbm affinity estimate (log intensity, higher = more binding, comparable within an allelic series) | 12 upbm affinity estimate (log intensity, higher = more binding, comparable within an allelic series) | 14.2 upbm affinity estimate (log intensity, higher = more binding, comparable within an allelic series) | 11.6 upbm affinity estimate (log intensity, higher = more binding, comparable within an allelic series) | 11.9 upbm affinity estimate (log intensity, higher = more binding, comparable within an allelic series) | 10.2 upbm affinity estimate (log intensity, higher = more binding, comparable within an allelic series) | 13.6 upbm affinity estimate (log intensity, higher = more binding, comparable within an allelic series) | 12.7 upbm affinity estimate (log intensity, higher = more binding, comparable within an allelic series) | 14.4 upbm affinity estimate (log intensity, higher = more binding, comparable within an allelic series) | 12.1 upbm affinity estimate (log intensity, higher = more binding, comparable within an allelic series) | 13.8 upbm affinity estimate (log intensity, higher = more binding, comparable within an allelic series) | 14.3 upbm affinity estimate (log intensity, higher = more binding, comparable within an allelic series) | 13.9 upbm affinity estimate (log intensity, higher = more binding, comparable within an allelic series) | 13.5 upbm affinity estimate (log intensity, higher = more binding, comparable within an allelic series) | 13.6 upbm affinity estimate (log intensity, higher = more binding, comparable within an allelic series) | 9.06 upbm affinity estimate (log intensity, higher = more binding, comparable within an allelic series) | 12.2 upbm affinity estimate (log intensity, higher = more binding, comparable within an allelic series) | 13.6 upbm affinity estimate (log intensity, higher = more binding, comparable within an allelic series) | 13.7 upbm affinity estimate (log intensity, higher = more binding, comparable within an allelic series)
